Assay outcomes as filed in PubChem BioAssay.
Pf growth 96h – P. falciparum growth inhibition at 96 hour, primary screen for plastid delayed-death inhibitors; P. falciparum luciferase reporter growth, 96 h; AID 504834; 320,000 tested, 6.9% active; Potency, µM (highest dose often 28.7 µM), hits mostly inhibitors
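Compounds incubated with erythrocytes infected by luciferase-expressing P. falciparum (2% hematocrit, 0.05% parasitemia final) for 96 hours, 37 C in 5% CO2. Growth inhibition scored as decreased luciferase luminescence.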
Pf growth 48h – P. falciparum growth inhibition at 48 hours (one generation). P. falciparum luciferase growth in erythrocytes, 48 h. Potency, µM (titrated, usually from 28.7 µM), hits mostly inhibitors. AID 504832. 310,000 tested, 5.9% active
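Parasite viability was followed by luminescence of a genomically integrated firefly luciferase. Cultures held 0.1% parasitemia at 2% hematocrit (final), incubated under 5% CO2 at 37 C.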
HCV inh – blocks hepatitis C virus | Huh7.5.1 HCVcc-Cre infection, luciferase reporter, 44 h | Potency, µM (doses to about 41.8 µM), usual class: inhibitors | 340,000 tested, 3.4% active | AID 651820
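Infectious HCV cell culture screen: compound-treated cells (1,000/well, pre-plated 4 h) are infected with HCVcc-Cre at roughly 0.5 moi and grown 44 h. Infection is quantified by luciferase signal after 15 min substrate incubation at room temperature.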
AMA1 RON2 block – inhibitors of Plasmodium falciparum AMA1-RON2 interaction. AlphaScreen AMA1-biotinylated RON2 peptide binding. 360,000 tested, 0.2% active. AID 720542. Potency, µM (doses to about 58.2 µM), hits mostly inhibitors; also: nearly all actives have a fitted effect of over 45% in size
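AMA1 (3D7) with his tag at 25 nM final met compounds first, then biotinylated RON2 peptide at 25 nM; detection used donor plus acceptor beads, 10 µg/mL apiece, read by AlphaScreen after 30 min at room temperature.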
Of the large screens only hits and unclear results are named; the others gave an inactive call. Sampled rows, rich in hits. Any-hit rate of the full collection: about 11%. Calls follow the shape of the dose curve; as a rule, active = well fitted curve in the direction sought with a large enough effect; inconclusive = small, poorly fitted or top-dose-only effect, or another doubt; inactive = no such curve, though single readings can be large; an effect the other way counts as inactive or inconclusive.

O=C(CCn1cccc1)NCc1ccccc1	Pf growth 96h 8.3µM
O=C(NC1CCCC1)N[C@@H]1C=C[C@@H](CC(=O)N2CCOCC2)O[C@@H]1CO	none (no result: Pf growth 96h, Pf growth 48h, HCV inh)
CN(C)S(=O)(=O)c1ccc(NC(=O)COc2cccc3c2OC(C)(C)C3)cc1	Pf growth 96h inconclusive, Pf growth 48h inconclusive, HCV inh inconclusive
Cc1cccn2c(=O)c3cc(C(=O)NCc4ccco4)c(=N)n(CCOCCO)c3nc12	Pf growth 96h inconclusive, Pf growth 48h 1.5µM
COc1ccc(NC(=S)Nc2cc(C)ccn2)c(OC)c1	HCV inh inconclusive
COC(=O)C[C@H]1C[C@H]2c3cc(NS(=O)(=O)c4cccc(OC)c4)ccc3O[C@H]2[C@@H](CO)O1	none (no result: Pf growth 96h, Pf growth 48h, HCV inh)
CC1Cc2ccccc2N1Cc1ccc([N+](=O)[O-])cc1 (centres undefined)	Pf growth 96h inconclusive, Pf growth 48h inconclusive, AMA1 RON2 block 11µM
O=C(Nc1ccc(N2CCCC2)cc1)c1ccc(Br)o1	Pf growth 96h inconclusive, Pf growth 48h inconclusive
CC(=O)c1sc(Nc2nc3cc4c(cc3s2)OCO4)nc1C	Pf growth 96h inconclusive, HCV inh inconclusive
CCC(=O)Nc1sccc1C(=O)OC	none (no result: Pf growth 96h)
COC(=O)C1=C(C)NC(=O)NC1c1ccc(-c2ccc(Cl)cc2)o1 (centres undefined)	Pf growth 96h inconclusive, HCV inh 8.9µM
O=C(COn1nnc2ccc(S(=O)(=O)N3CCOCC3)cc21)Nc1c(F)c(F)c(F)c(F)c1F	none
CCCC(NCC(=O)Nc1cc(S(=O)(=O)N2CCOCC2)ccc1OC)c1ccccc1 (centres undefined)	Pf growth 96h 11.7µM, Pf growth 48h 11.7µM, HCV inh inconclusive
CC(C)c1cc(NCC2CCCO2)n2c(nc3ccccc32)c1C#N (centres undefined)	Pf growth 48h 6.6µM, HCV inh inconclusive (no result: Pf growth 96h)
CCC(=O)O[C@@H]1[C@H](C)O[C@H](O[C@H]2[C@@H](N(C)C)[C@H](O)[C@@H](O[C@@H]3[C@@H](CC=O)C[C@@H](C)[C@@H](O)/C=C\C=C/C[C@@H](C)OC(=O)C[C@@H](OC(=O)CC)[C@H]3OC)O[C@H]2C)C[C@]1(C)O	Pf growth 96h 1.3µM, Pf growth 48h inconclusive (no result: HCV inh, AMA1 RON2 block)
CC(=O)c1ccc(OCC(C)C)c(CN2CCCCC2)c1	Pf growth 96h 3.7µM
O=C(CN1CCOCC1)NCC12CC3CC(CC(C3)C1)C2	none
O=C(Nc1cccc(Cl)c1)Nc1cnccn1	Pf growth 48h inconclusive
COc1ccc(CCNC(=O)Nc2cccs2)c(OC)c1	Pf growth 48h inconclusive
CNC[C@H](CC1CCCCC1)NC[C@H](CO)NCCc1cccc(C(F)(F)F)c1	Pf growth 96h 1.85µM, Pf growth 48h inconclusive, HCV inh inconclusive
Cc1ccc(-n2c(O)c(/C=N/N3CCCCC3c3cccnc3)c(=O)[nH]c2=S)cc1 (centres undefined)	Pf growth 96h inconclusive
COc1ccccc1N1CCN(/N=C\c2sccc2C)CC1	Pf growth 96h inconclusive, AMA1 RON2 block 13µM
Nc1ncnc2c1ncn2[C@@H]1O[C@H](C(=O)Nc2ccc(Oc3ccccc3)nc2)[C@@H](O)[C@H]1O	none (no result: Pf growth 96h, Pf growth 48h, HCV inh)
CN(C(=O)c1cccc(NC(=O)Cc2ccc(NC(=O)C3CCN(C(=O)C4CCCCC4)CC3)cc2)c1)C1CC1	HCV inh inconclusive (no result: Pf growth 96h, Pf growth 48h)
CCCNC(=O)C1CCN(S(=O)(=O)c2ccc3[nH]c(=O)ccc3c2)CC1	none
O=S(=O)(c1ccccc1)N1N=C(c2ccc(O)cc2)CC1c1ccco1 (centres undefined)	Pf growth 96h inconclusive, HCV inh 10µM
C=CCn1c2ccccc2c(=O)c2cc(C#Cc3ccccn3)ccc21	Pf growth 96h 2.1µM, Pf growth 48h inconclusive, HCV inh 13µM
COc1cc(OC)cc(C(=O)Nc2ccccc2C(=O)NC2CC2)c1	Pf growth 48h inconclusive, HCV inh inconclusive
CCOc1cc(CNc2ccc(O)cc2)cc(Br)c1OCc1ccccc1F	Pf growth 48h inconclusive
CCOc1ccc(CCNC(=O)C2=C(C)C(=O)OC23CCC(C)CC3)cc1 (centres undefined)	Pf growth 96h 10µM
CCC(Cc1ccccc1)NC(=O)CCc1ccccc1 (centres undefined)	Pf growth 96h inconclusive
O=[N+]([O-])c1cnc(Sc2ccncn2)s1	HCV inh 7.1µM
CC(C)NC(=O)C1CCN(C2CCN(C(=O)c3scc4c3CCCC4)CC2)CC1	Pf growth 96h inconclusive, Pf growth 48h inconclusive, HCV inh inconclusive
Cc1ccc(S(=O)(=O)CCNC(=O)Cc2ccccc2)cc1	none
Cc1c(C(=O)N2CCOCC2)sc2ncnc(N3CCc4ccccc4C3)c12	none
C=CCOc1c(Br)cc(CNc2ccc(NC(=O)C(C)C)cc2)cc1OCC	Pf growth 96h 13.1µM, HCV inh inconclusive
COc1ccc(NC(=O)c2ocnc2C)cc1OC	none
CN1C(=O)/C(=C/c2ccc(C(F)(F)F)cc2)Sc2ccc(C(=O)N3CCN(c4ccccn4)CC3)cc21	Pf growth 48h inconclusive, HCV inh 14.1µM
CS(=O)(=O)N1CCN(Cc2ccc(C(F)(F)F)cc2)CC1	Pf growth 96h 9.28µM (no result: Pf growth 48h)
Cc1ccc(S(=O)(=O)N2[C@@H](c3ccc(Cl)cc3)C(C(=O)O)=CC[C@H]2c2ccc3c(c2)OCO3)cc1	Pf growth 96h 8.3µM, Pf growth 48h 9.3µM
Cc1cc(C(=O)CN2C(=O)NC3(CCCc4sccc43)C2=O)c(C)n1-c1ccc(Cl)cc1 (centres undefined)	Pf growth 96h inconclusive, Pf growth 48h 9.3µM
Cc1cc(C(=O)NNS(=O)(=O)c2ccc(C(C)(C)C)cc2)nn1C(C)(C)C	Pf growth 48h 10µM
O=C(Nc1ccc(S(=O)(=O)Nc2nccs2)cc1)c1c(F)c(F)c(F)c(F)c1F	Pf growth 96h 3.7µM, HCV inh inconclusive
CCOCCCn1c(=S)[nH]c2cc(C(=O)NCCN(CC)CC)ccc2c1=O	Pf growth 96h inconclusive, Pf growth 48h inconclusive, HCV inh 12.6µM
Cc1ccc(CN2CCC(C)(Oc3cccc(Cl)c3)C2)cc1 (centres undefined)	none (no result: Pf growth 96h, Pf growth 48h, HCV inh)
COc1ccc(-n2c(Cc3cccn3C)nnc2SCC(=O)Nc2ccc3c(c2)OCO3)cc1	Pf growth 48h inconclusive
CCc1ccc(NC(=O)CSc2nc(=O)n(CCCN3CCOCC3)c3c2CCC3)cc1	Pf growth 96h inconclusive, Pf growth 48h inconclusive, HCV inh inconclusive
CCOc1ccc(CCNC(=O)c2ccc(N3CCCC3=O)cc2)cc1OCC	Pf growth 96h inconclusive, HCV inh inconclusive
CC(C)(C)c1ccc(C(=O)N/N=C/c2cccc(Cl)c2)cc1	Pf growth 96h 13µM, HCV inh 7.1µM (no result: Pf growth 48h)
Cc1ccc(NC(=O)CSc2nc(=O)n(CCCN3CCOCC3)c3c2CCCC3)cc1	Pf growth 48h 13µM
COc1ccc(CN(C)CC(O)COc2ccc(C(=O)c3ccccc3)cc2)c(OC)c1OC (centres undefined)	Pf growth 96h inconclusive, Pf growth 48h inconclusive, HCV inh inconclusive
O=C(NC1CCCCC1)C(c1ccc(F)cc1)N(CCCN1CCOCC1)C(=O)c1ccc(CN2CCOCC2)o1 (centres undefined)	Pf growth 48h inconclusive
CCOC(=O)C1(C)CCCN(C(=O)c2c(F)cccc2F)C1 (centres undefined)	none (no result: Pf growth 96h, Pf growth 48h, HCV inh)
[Cl][In]([Cl])[Cl]	Pf growth 96h 6.75µM, Pf growth 48h 7.57µM (no result: HCV inh, AMA1 RON2 block)
